Experimental data reported in PubChem BioAssay (Tox21).
Where “and” joins values, the source holds several entries; their conditions need not be identical. Identical values can stand only once. Results filed as inconclusive are left out. Calls of active or inactive are those of the source. Unless noted, the call rests on the fitted dose curve; in most records, active means well fitted curve in the direction sought with a large enough effect in the repeat runs; inconclusive means weak or mixed curves; inactive means no such curve, though single readings can be large; an effect the other way counts as inactive or inconclusive.

How the values were obtained:
[1] = qHTS assay for small molecule agonists of the p53 signaling pathway (AID 651631; calls by dose curve; further: nearly all actives have a fitted effect of over 15% in size; further: potency means the concentration at half of the fitted maximal effect)
How it was run: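 Quantitative high-throughput format: 4,000 p53RE-bla HCT-116 cells/well, 5 h pre-incubation, 16 h compound exposure at 37 °C, 2 h room-temperature substrate step, fluorescence intensity measured.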

[2] = qHTS assay for small molecules that induce genotoxicity in human embryonic kidney cells expressing luciferase-tagged ATAD5 (AID 651632); further: nearly all actives have a fitted effect of over 15% in size
How it was run: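 Test compounds were delivered by pin tool onto HEK293T reporter cells (2,000/well) expressing ATAD5 fused to luciferase. After 16 hr at 37C, 5% CO2, Amplite was added for 30 min at room temperature and luminescence was measured.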

[3] = qHTS assay for small molecule agonists of the p53 signaling pathway - cell viability (AID 651633; calls by dose curve;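 further: p53RE-bla HCT reporter cells with a stable beta-lactamase p53 reporter; series mostly up to about 83 µM; nearly all actives have a fitted effect of over 30% in size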)
How it was run: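 p53RE-bla cells were treated with compound for 16 hours at 37 C. Cytotoxicity was then measured as CellTiter-Glo luminescence after 30 min at room temperature.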

[4] = qHTS assay for small molecules that induce genotoxicity in human embryonic kidney cells expressing luciferase-tagged ATAD5 - cell viability (AID 651634; calls by dose curve; further: nearly all actives have a fitted effect of over 25% in size; further: potency means the concentration at half of the fitted maximal effect)
How it was run: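 Quantitative high-throughput format. HEK293T cells expressing ATAD5 fused to luciferase were plated at 2,000 cells/well and treated 15.5 hr with compound versus DMSO. Viability was determined by fluorescent live-cell protease substrate, 30 min at 37C.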

[5] = qHTS assay for small molecule disruptors of the mitochondrial membrane potential - cell viability (AID 720634; calls by dose curve; further: nearly all actives have a fitted effect of over 20% in size; further: potency means the concentration at half of the fitted maximal effect)
How it was run: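 Same-well counter-screen: following the MMP dye addition, CellTiter-Glo was added to 1 hr compound-treated HepG2 cells and luminescence read after 30 min at room temperature.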

[6] = qHTS assay for small molecule disruptors of the mitochondrial membrane potential (AID 720635); further: potency means the concentration at half of the fitted maximal effect
How it was run: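 HepG2 cells exposed to compound 1 hr at 37C, then Mito-MPS dye 30 min. Ratio read of aggregate (540/590 nm) versus monomer (490/535 nm) fluorescence.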

[7] = qHTS assay to test for compound auto fluorescence at 590 nm (red) in HepG2 cells (AID 720674)
How it was run: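 HepG2 cells, 2,000 per well in MEM with 10% FBS, attached overnight at 37 C, then got 23 nL compound or DMSO. After 1 hr at 37 C, 5% CO2, red fluorescence was read at 540/590 nm against Rose Bengal sodium as reference.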

[8] = qHTS assay to test for compound auto fluorescence at 460 nm (blue) in HEK293 cells (AID 720678)
How it was run: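 Intrinsic compound fluorescence is recorded in live HEK293 cultures after overnight incubation at 37C, 5% CO2, using excitation 405 nm and emission 460 nm. Values are referenced to triamterene.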

[9] = qHTS assay to test for compound auto fluorescence at 590 nm (red) in HEK293 cells (AID 720679)
How it was run: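 Red autofluorescence, HEK293 cells: 2,000 cells/well; attach 4-5 hr 37C; add 23 nL cpd or DMSO; incubate o/n 37C 5% CO2; read Ex540/Em590; Rose Bengal sodium reference.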

[10] = qHTS assay to test for compound auto fluorescence at 535 nm (green) in HEK293 cells (AID 720680)
[11] = qHTS assay to test for compound auto fluorescence at 460 nm (blue) in HEK293 cell free culture (AID 720681)
How it was run: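 Compounds were added to cell-free DMEM with 10% FBS and fluorescence read directly. The blue channel used 405 nm excitation and 460 nm emission, with triamterene as the reference fluorophore.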

[12] = qHTS assay to test for compound auto fluorescence at 535 nm (green) in HEK293 cell free culture (AID 720682)
How it was run: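 Measurement is a direct plate read of green fluorescence (485 nm in, 535 nm out) after compound addition to serum-supplemented DMEM lacking cells, with fluorescein used to express intensities.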

[13] = qHTS assay to test for compound auto fluorescence at 590 nm (red) in HEK293 cell free culture (AID 720683)
How it was run: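 Cell-free wells of DMEM with 10% FBS received compound, and intrinsic fluorescence was read at excitation/emission 540/590 nm. Values expressed as equivalence to Rose Bengal sodium.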

[14] = qHTS assay to test for compound auto fluorescence at 590 nm (red) in HepG2 cell free culture (AID 720684)
How it was run: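 Auto fluorescence equivalency versus Rose Bengal sodium, red channel Ex/Em 540/590 nm; compounds in cell-free MEM/10% FBS; DMSO vehicle control.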

[15] = qHTS assay to test for compound auto fluorescence at 460 nm (blue) in HepG2 cell free culture (AID 720685)
How it was run: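 Cell-free plates of MEM plus 10% FBS received 23 nL compound or DMSO vehicle; blue-channel (405/460 nm) intensity scored against triamterene as reference fluorophore.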

[16] = qHTS assay to test for compound auto fluorescence at 535 nm (green) in HepG2 cell free culture (AID 720686)
[17] = qHTS assay to test for compound auto fluorescence at 460 nm (blue) in HepG2 cells (AID 720687)
How it was run: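 HepG2 cells in MEM with 10% FBS, attached overnight at 37 C, were exposed to compound or DMSO for 1 hr at 37 C, 5% CO2. Blue fluorescence was read at 405/460 nm, with triamterene as reference fluorophore.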

[18] = target: Glucocorticoid receptor (Homo sapiens) (UniProt P04150); assay: qHTS assay to identify small molecule agonists of the glucocorticoid receptor (GR) signaling pathway (AID 720691; active means well fitted activation curve with a large enough effect in the signal ratio in the repeat runs, not every such curve was filed as active; the % refers to the signal ratio)
Chain of Glucocorticoid receptor (Homo sapiens) (P04150 whole entry, looked up): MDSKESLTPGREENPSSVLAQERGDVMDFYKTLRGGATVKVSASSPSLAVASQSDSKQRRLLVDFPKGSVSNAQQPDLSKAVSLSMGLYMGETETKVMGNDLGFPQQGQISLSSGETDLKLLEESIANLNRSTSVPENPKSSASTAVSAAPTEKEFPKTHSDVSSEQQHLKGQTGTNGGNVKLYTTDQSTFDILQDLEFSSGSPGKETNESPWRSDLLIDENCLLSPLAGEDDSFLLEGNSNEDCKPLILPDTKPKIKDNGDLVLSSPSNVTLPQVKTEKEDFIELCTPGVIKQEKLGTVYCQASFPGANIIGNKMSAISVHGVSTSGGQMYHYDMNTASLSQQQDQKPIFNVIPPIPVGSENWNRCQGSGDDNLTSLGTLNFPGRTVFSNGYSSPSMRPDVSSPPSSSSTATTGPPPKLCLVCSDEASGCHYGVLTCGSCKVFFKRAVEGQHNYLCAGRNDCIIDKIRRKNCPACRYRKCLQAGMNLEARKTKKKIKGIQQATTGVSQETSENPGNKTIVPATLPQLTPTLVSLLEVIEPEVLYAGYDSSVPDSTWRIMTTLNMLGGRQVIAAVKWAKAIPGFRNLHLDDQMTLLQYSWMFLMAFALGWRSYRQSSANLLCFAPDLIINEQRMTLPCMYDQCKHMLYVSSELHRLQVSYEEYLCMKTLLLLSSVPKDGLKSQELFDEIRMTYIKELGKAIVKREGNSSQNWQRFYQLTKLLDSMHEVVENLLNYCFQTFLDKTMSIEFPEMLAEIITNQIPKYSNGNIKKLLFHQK
How it was run: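 A HeLa cervical cancer line expressing GR and a glucocorticoid response element-driven beta-lactamase gene is treated with compounds for 18 h; LiveBLAzer B/G FRET substrate is then applied and fluorescence read.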

[19] = qHTS assay to test for compound auto fluorescence at 535 nm (green) in HepG2 cells (AID 720675)
[20] = target: Glucocorticoid receptor (Homo sapiens) (UniProt P04150); assay: qHTS assay to identify small molecule antagonists of the glucocorticoid receptor (GR) signaling pathway (AID 720692; active means well fitted inhibition curve with a large enough effect in the signal ratio in the repeat runs, not every such curve was filed as active; the % refers to the signal ratio)
How it was run: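 GRE-bla HeLa line, dex-stimulated (5 nM final). Compound exposure 18 h, 37 C. Beta-lactamase FRET read after 2 h RT substrate.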
On the % scale 0 is the no-effect control and ±100 the full control effect.

CCOC(=O)CC(SP(=S)(OC)OC)C(=O)OCC (stereo not drawn)
inactive: Potency [1] | outcome [2] | Potency [3] | Potency [4] | Potency [5] | Potency [6] | outcome [7] | outcome [8] | outcome [9] | outcome [10] | outcome [11] | outcome [12] | outcome [13] | outcome [14] | outcome [15] | outcome [16] | outcome [17] | Potency [18]

C/C=C/CC#N
inactive: Potency [1] | outcome [2] | Potency [3] | Potency [4] | Potency [5] | outcome [7] | outcome [19] | outcome [8] | outcome [9] | outcome [10] | outcome [11] | outcome [12] | outcome [13] | outcome [14] | outcome [15] | outcome [16] | outcome [17]

N=C(N)[Se]
inactive: Potency [1] | outcome [2] | Potency [3] | Potency [4] | Potency [5] | Potency [6] | outcome [7] | outcome [19] | outcome [8] | outcome [9] | outcome [10] | outcome [13] | outcome [15] | outcome [16] | outcome [17] | Potency [18]

C=C(Cl)CCl
inactive: Potency [1] | outcome [2] | Potency [3] | Potency [4] | Potency [5] | Potency [6] | outcome [7] | outcome [19] | outcome [8] | outcome [9] | outcome [10] | outcome [13] | outcome [14] | outcome [15] | outcome [16] | outcome [17] | Potency [18] | Potency [20]

OP(O)c1ccccc1
inactive: Potency [1] | outcome [2] | Potency [3] | Potency [4] | Potency [5] | Potency [6] | outcome [7] | outcome [8] | outcome [9] | outcome [10] | outcome [11] | outcome [12] | outcome [13] | outcome [15] | outcome [16] | outcome [17] | Potency [18] | Potency [20]

C[C@H]1CCCC(=O)CCC/C=C/c2cc(O)cc(O)c2C(=O)O1
active: Potency [1] 9.33 µM and 22.4 µM | Potency [4] 20.9 µM | Potency [5] 11.7 µM and 20 µM | Potency [6] 2.34 µM and 4.47 µM
inactive: outcome [2] | Potency [3] | outcome [7] | outcome [19] | outcome [8] | outcome [9] | outcome [10] | outcome [12] | outcome [13] | outcome [15] | outcome [16] | outcome [17]

CC(=O)OCC1=C(C(=O)O)N2C(=O)[C@@H](N)[C@H]2SC1
inactive: Potency [1] | outcome [2] | Potency [3] | Potency [4] | Potency [5] | Potency [6] | fluorescence, relative to Rose Bengal [7] 0.341% [at 18.6 µM] | fluorescence, % of fluorescein control [19] 0.0248% [at 18.6 µM] | fluorescence, % of fluorescent control [9] 0.0847% [at 18.6 µM] | fluorescence, % of fluorescein [10] -0.0094% [at 18.6 µM] | activity change [12] 0.0026% [at 18.6 µM] | fluorescence, % of fluorescent control [13] 0.162% [at 18.6 µM] | fluorescence, % of Rose Bengal [14] 0.155% [at 18.6 µM] | fluorescence, % of fluorescent control [15] -0.0695% [at 18.6 µM] | fluorescence, % of fluorescein control [16] 0.161% [at 18.6 µM] | fluorescence, % of fluorescent control [17] 0.185% [at 18.6 µM] | Potency [18]

Nc1c(Cl)c(F)nc(OCC(=O)O)c1Cl
inactive: Potency [1] | outcome [2] | Potency [3] | Potency [4] | Potency [5] | Potency [6] | outcome [7] | outcome [19] | outcome [8] | outcome [9] | outcome [10] | outcome [11] | outcome [12] | outcome [13] | outcome [14] | outcome [16] | outcome [17] | Potency [18]
